Screening results: PubChem, National Center for Advancing Translational Sciences (NCATS)
D2 ag-1 = agonists of human D2 dopamine receptor (beta-arrestin) | P14416 | DiscoveRx PathHunter D2 beta-arrestin, luminescence, 90 min; 100% = 57 uM dopamine signal | activation, % (concentration not given with the values) | 360,000 compounds, 0.084% hits | AID 624465; in the data active = activation above about 40%; inconclusive = between about 15% and that limit
Target sequence (P14416 whole entry, looked up): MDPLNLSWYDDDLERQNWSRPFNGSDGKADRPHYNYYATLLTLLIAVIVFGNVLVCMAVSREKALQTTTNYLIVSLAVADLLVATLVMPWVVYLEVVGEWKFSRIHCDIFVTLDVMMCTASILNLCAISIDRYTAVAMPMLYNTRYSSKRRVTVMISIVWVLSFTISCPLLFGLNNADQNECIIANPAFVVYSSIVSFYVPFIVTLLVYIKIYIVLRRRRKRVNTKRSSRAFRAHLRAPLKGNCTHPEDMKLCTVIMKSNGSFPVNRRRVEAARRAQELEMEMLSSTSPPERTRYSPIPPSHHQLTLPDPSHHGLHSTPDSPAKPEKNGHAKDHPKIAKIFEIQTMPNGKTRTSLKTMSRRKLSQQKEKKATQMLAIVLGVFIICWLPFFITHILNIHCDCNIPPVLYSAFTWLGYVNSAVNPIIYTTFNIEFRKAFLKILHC
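Agonist mode: compounds alone added to overnight-plated D2 PathHunter cells for 90 min at 37 C, with 57 uM final dopamine (EC100) defining full response. Beta-arrestin recruitment detected by chemiluminescent reagent, read after 1 h at ambient temperature.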
D2 PAM-1 = potentiates the human D2 dopamine receptor allosterically; potentiation, % (no concentration beside the values); DiscoveRx D2 beta-arrestin cells, luminescence, 90 min; 100% = 57 uM dopamine signal; 360,000 compounds, 0.23% hits; in the data active = potentiation above about 50%; inconclusive = mostly about 30% to 49%
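D2 cells co-treated with compound plus 50 nM dopamine (EC20) for 90 min at 37 deg C to detect potentiation. Beta-arrestin recruitment was read as enzyme-fragment luminescence after 1 h at ambient temperature. Full response was set by 57 uM dopamine.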
D2 PAM-2 = positively modulates the human D2 dopamine receptor allosterically; HEK293 T-REx D2, calcium flux, EC20 dopamine potentiation; P14416; 340,000 compounds, 0.34% hits; potentiation, % at 10 µM; AID 485347;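 active = potentiation over 3 SD above the plate norm, cut at about 30% in these data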
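Tetracycline-induced Hek293 Trex D2 cells, force-coupled to calcium, loaded with no-wash calcium dye. Compound added with 180 s kinetic read for agonism, then EC20 dopamine and a further 180 s read for potentiation.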
D2 ag-2 = activates the human D2 dopamine receptor; 340,000 compounds, 0.53% hits; activation, % at 2 µM; AID 485358; P14416; HEK293 T-REx D2 cells, calcium flux agonist mode;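 active = activation over 3 SD above normal in the single-dose calcium agonist read, cut at about 30% in these data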
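Calcium-flux readout, 1 cycle/sec over 180 s following compound pin transfer, in inducible HEK293 Trex D2 cells (force-coupled); dopamine controls included. Positive calcium responses during this window marked compounds as potential agonists.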
D2 antagonist = D2 dopamine receptor (human) antagonism; HEK293 TREx D2 cells, calcium flux, dopamine EC80; P14416; inhibition, % at 10 µM; AID 485344; 340,000 compounds, 2% hits; in the data active = inhibition above about 30%; inactive = below that, where a call was filed
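Calcium mobilization kinetics were recorded at 1 s intervals in tetracycline-induced HEK293 T-REx D2 cells, first for 180 s after compound addition and then 180 s after EC80 dopamine.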
Each line names hits and unclear results; the compound was inactive in the other large screens. The list is not random: actives were taken first. Their share in the collection is about 2.4%.

CCOc1ccc(NC(=O)Cn2nnc(C(=O)NCCc3ccc(OC)c(OC)c3)c2N)cc1	none
Cc1cc(=O)[nH]c(Nc2ccccc2C)n1	none
O=C1C(Cl)=C(N2CCN(Cc3ccccc3)CC2)C(=O)N1c1ccccc1	D2 antagonist 37
COc1cc(C2C(C#N)=C(N)Oc3n[nH]c(-c4cccnc4)c32)cc(Br)c1O (stereo not drawn)	none
COc1cccc(NC(=O)CN(C)C(=O)CSc2nc(C)cc(C)n2)c1	D2 antagonist 41
C=CCn1c2ccccc2c2nn(C)c(=S)nc21	none
Cc1cc(C(=O)COC(=O)/C=C/c2ccc(F)cc2)c(C)n1C	none
CS(=O)(=O)N(CC(=O)N1CCOCC1)c1cccc(Cl)c1	none (no result: D2 PAM-2, D2 ag-2, D2 antagonist)
O=C(O)c1ccc2c(c1)OCCOCCOCCOCCOCCO2	none
COc1cccc(-n2c(=O)c3c4c(sc3n(Cc3ccccc3C#N)c2=O)CCCC4)c1	none (no result: D2 ag-1, D2 PAM-1, D2 antagonist)
CCOC(=O)c1c(-c2cccc([N+](=O)[O-])c2)csc1NC(=O)C1CC1	D2 PAM-1 55
COc1ccccc1-n1c(SCC(=O)N2CCOCC2)nc2cccnc21	D2 antagonist 60
Cc1ccc(CSc2nc3cccnc3n2Cc2nc(-c3ccccc3F)oc2C)cc1	none (no result: D2 ag-1, D2 PAM-1, D2 PAM-2, D2 antagonist)
Nc1nc(CN2CCCCCC2)nc(Nc2ccccc2)n1	none
CCCCN(C)CCCNC(=O)c1cn(C)c2ccc(S(=O)(=O)N(C)C3CCCCC3)cc2c1=O	D2 antagonist 34
Cc1ccc(S(=O)(=O)N(C)C)cc1NC(=S)NCc1ccco1	D2 antagonist 39.7 (no result: D2 PAM-2)
C=CCN(CC=C)CCOc1ccc(C)cc1[N+](=O)[O-]	D2 antagonist 38
COc1ccc(C(C)(C)NC(=O)C2CCC(=O)N(CCCN3CCCC3=O)C2)cc1 (stereo not drawn)	D2 antagonist 33.4
CN1CCN(c2oc(/C=C/c3ccc(F)cc3)nc2C#N)CC1	none (no result: D2 ag-1, D2 PAM-1, D2 antagonist)
COc1cc(N=c2ssnc2Cl)cc(OC)c1	D2 PAM-2 34.8
CCOC(=O)N1CCC(Nc2c(Nc3ccc(C)c(C)c3)c(=O)c2=O)CC1	D2 antagonist 57.0
CCOc1ccccc1NC(=O)CSc1nnc2c(CC)c(C)nc(N)n12	D2 antagonist 35.2 (no result: D2 PAM-2)
Nc1nonc1-c1nc2ccccc2n1CC(=O)N1CCCCC1	none
CC1(c2ccccc2Cl)NC(=O)N(CC(=O)Nc2ccc(N3CCOCC3)cc2)C1=O (stereo not drawn)	none (no result: D2 PAM-2, D2 ag-2, D2 antagonist)
O=C(CN1CCCC(O)C1)N1c2ccccc2Sc2ccc(C(F)(F)F)cc21 (stereo not drawn)	none
Cc1ccc(/C=N/NC(=O)CSc2nnc(-c3ccc(Cl)cc3)n2-c2ccccc2)o1	D2 ag-1 inconclusive, D2 PAM-1 87.6
CC(=O)N1N=C(c2cccnc2)OC1c1ccc(C(C)C)cc1 (stereo not drawn)	D2 antagonist 55.4
CC1(c2ccccc2Cl)NC(=O)N(CC(=O)Nc2ccc(N3CCCCC3)cc2)C1=O (stereo not drawn)	D2 antagonist 35
COCCCNCCCCOc1ccc(Br)cc1Cl	D2 antagonist 65
CCOC(=O)N1CCN(C(=O)c2ccc(Cn3c(=S)[nH]c4cc5c(cc4c3=O)OCO5)cc2)CC1	D2 antagonist 31
COC(=O)c1ccn(CSc2cc(Cl)ccc2Cl)n1	D2 antagonist 41.8
COc1ccc(C(C)(O)c2nc(-c3ccc(OC)nc3)cs2)cc1 (stereo not drawn)	none (no result: D2 PAM-2, D2 ag-2, D2 antagonist)
FC(F)(F)c1cccc(OCCN2CCN(Cc3ccccc3)CC2)c1	D2 antagonist 82
Cn1c(=O)c2c(nc(SCC(=O)c3ccccc3F)n2C)n(C)c1=O	none (no result: D2 ag-1, D2 PAM-1)
C=CCN1C2CCCC1CC(NC(=S)Nc1ccc(Cl)cc1)C2 (stereo not drawn)	none (no result: D2 PAM-2, D2 ag-2, D2 antagonist)
CCc1nn(C(CC)C(=O)NCCCN2CC(C)CC(C)C2)c(=O)c2cc3oc(C)cc3n12 (stereo not drawn)	D2 antagonist 64
O=C(NNC1=Nc2cccc3cccc1c23)c1ccc(Br)cc1	D2 antagonist 83
O=S(=O)(c1ccc(F)cc1)N1CCC(O)(c2ccc3c(c2)OCO3)CC1	none
CN(C)c1ccc(/C=C/C(=O)c2cccnc2)cc1	D2 ag-2 59.1
Cc1ccc([N+](=O)[O-])cc1Nc1nc(N2CCCC2)nc(N2CCCC2)n1	D2 antagonist 35
Cc1cc(C)c(/C=C(\C#N)C(N)=S)c(C)c1	D2 antagonist 84.0
